{
  "source": "the supplement of paper PMC8728848",
  "binders": {"B1": {"name": "Clec12b (Mus musculus), Q149M0 (protein)", "chain": "MSDEVTYATLMLQDSARVRGNQDGNNLRKEGHPAQSSLWRGAALSLMTLCLVLVTGLVTLATMFLQVSNDINSDSEKLSQLQKSIHPQQDNLSESLNSSRKSLTEESLQSQISALLERQEQMATKLCKEFLIHASDHKCNPCPKTWQWYGNSCYYFSINEEKSWSDSRKDCIDKNATLVKIDSTEERDLLQSQLSLTFSFFWLGLSWNSSGRNWLWEDGSFPPPTLFSDKELASFNGSRDCAYFERGNIYASRCSAEIPWICEKTASLVKTEDLD"}},
  "assay_in_all_cases": "glycan array binding signal (z-score within array); higher = stronger binding",
  "settings_in_all_cases": "glycan notation: IUPAC condensed, linker removed",
  "key": {"Fuc(a1-2)Gal(b1-3)GalNAc": {"molecular_target": "Fuc(a1-2)Gal(b1-3)GalNAc", "in_short": "(§1)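 The Consortium for Functional Glycomics database supplied 3228 glycan arrays, of which those lacking an available protein sequence were dropped. The binding signal, a within-array Z-score, was averaged across arrays of the same protein sequence and across linkers. Negative scores can be read as non-binding.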"}, "[1]": {"molecular_target": "Fuc(a1-2)Gal(b1-3)GalNAc(a1-3)[Fuc(a1-2)]Gal(b1-4)GlcNAc", "in_short": "as §1"}, "[2]": {"molecular_target": "Fuc(a1-2)Gal(b1-3)GalNAc(b1-3)Gal(a1-4)Gal(b1-4)Glc", "in_short": "as §1"}, "[3]": {"molecular_target": "Fuc(a1-2)Gal(b1-3)GlcNAc(b1-2)Man(a1-3)[Fuc(a1-2)Gal(b1-3)GlcNAc(b1-2)Man(a1-6)]Man(b1-4)GlcNAc(b1-4)GlcNAc", "in_short": "as §1"}, "[4]": {"molecular_target": "Fuc(a1-2)Gal(b1-3)GlcNAc(b1-3)Gal(b1-4)Glc", "in_short": "as §1"}, "[5]": {"molecular_target": "Fuc(a1-2)Gal(b1-3)GlcNAc(b1-3)GalNAc", "in_short": "as §1"}, "[6]": {"molecular_target": "Fuc(a1-2)Gal(b1-3)[Fuc(a1-4)]GlcNAc(b1-2)Man(a1-3)[Fuc(a1-2)Gal(b1-3)[Fuc(a1-4)]GlcNAc(b1-2)Man(a1-3)]Man(b1-4)GlcNAc(b1-4)GlcNAc", "in_short": "as §1"}, "[7]": {"molecular_target": "Fuc(a1-2)Gal(b1-4)[Fuc(a1-3)]GlcNAc(b1-2)[Fuc(a1-2)Gal(b1-4)[Fuc(a1-3)]GlcNAc(b1-4)]Man(a1-3)[Fuc(a1-2)Gal(b1-4)[Fuc(a1-3)]GlcNAc(b1-2)Man(a1-6)]Man(b1-4)GlcNAc(b1-4)GlcNAc", "in_short": "as §1"}, "Fuc(a1-2)Gal6S(b1-4)Glc": {"molecular_target": "Fuc(a1-2)Gal6S(b1-4)Glc", "in_short": "as §1"}, "[8]": {"molecular_target": "Fuc(a1-2)Gal6S(b1-4)Glc6S", "in_short": "as §1"}, "[9]": {"molecular_target": "Fuc(a1-2)[Gal(a1-3)]Gal(b1-3)GalNAc(b1-3)Gal(a1-4)Gal(b1-4)Glc", "in_short": "as §1"}, "[10]": {"molecular_target": "Fuc(a1-2)[Gal(a1-3)]Gal(b1-4)GlcNAc(b1-2)Man(a1-3)[Fuc(a1-2)[Gal(a1-3)]Gal(b1-4)GlcNAc(b1-2)Man(a1-6)]Man(b1-4)GlcNAc(b1-4)GlcNAc", "in_short": "as §1"}, "[11]": {"molecular_target": "Fuc(a1-2)[GalNAc(a1-3)]Gal(b1-3)GlcNAc(b1-6)GalNAc", "in_short": "as §1"}, "[12]": {"molecular_target": "Fuc(a1-2)[GalNAc(a1-3)]Gal(b1-4)GlcNAc(b1-3)Gal(b1-4)GlcNAc", "in_short": "as §1"}, "[13]": {"molecular_target": "Fuc(a1-2)[GalNAc(a1-3)]Gal(b1-4)GlcNAc(b1-3)Gal(b1-4)GlcNAc(b1-3)Gal(b1-4)GlcNAc", "in_short": "as §1"}, "[14]": {"molecular_target": "Fuc(a1-2)[GalNAc(a1-3)]Gal(b1-4)GlcNAc(b1-6)GalNAc", "in_short": "as §1"}, "[15]": {"molecular_target": "Fuc(a1-2)[GalNAc(a1-3)]Gal(b1-4)[Fuc(a1-3)]GlcNAc", "in_short": "as §1"}, "Fuc(a1-3)GlcNAc": {"molecular_target": "Fuc(a1-3)GlcNAc", "in_short": "as §1"}, "Gal(a1-3)Gal(b1-3)GlcNAc": {"molecular_target": "Gal(a1-3)Gal(b1-3)GlcNAc", "in_short": "as §1"}, "[16]": {"molecular_target": "Gal(a1-3)Gal(b1-3)GlcNAc(b1-6)GalNAc", "in_short": "as §1"}, "Gal(a1-3)Gal(b1-4)GlcNAc": {"molecular_target": "Gal(a1-3)Gal(b1-4)GlcNAc", "in_short": "as §1"}, "Gal(b1-2)Gal": {"molecular_target": "Gal(b1-2)Gal", "in_short": "as §1"}, "[17]": {"molecular_target": "Gal(b1-3)GalNAc(a1-3)[Fuc(a1-2)]Gal(b1-4)GlcNAc", "in_short": "as §1"}, "[18]": {"molecular_target": "Gal(b1-3)GlcNAc(b1-3)Gal(b1-4)GlcNAc", "in_short": "as §1"}, "[19]": {"molecular_target": "Gal(b1-3)GlcNAc(b1-6)GalNAc", "in_short": "as §1"}, "Gal(b1-3)GlcNAc6S": {"molecular_target": "Gal(b1-3)GlcNAc6S", "in_short": "as §1"}, "[20]": {"molecular_target": "Gal(b1-3)[Fuc(a1-4)]GlcNAc(b1-2)Man", "in_short": "as §1"}, "[21]": {"molecular_target": "Gal(b1-3)[Fuc(a1-4)]GlcNAc(b1-2)Man(a1-3)[Gal(b1-3)[Fuc(a1-4)]GlcNAc(b1-2)Man(a1-6)]Man(b1-4)GlcNAc(b1-4)[Fuc(a1-6)]GlcNAc", "in_short": "as §1"}, "[22]": {"molecular_target": "Gal(b1-3)[GlcNAc(b1-6)]GalNAc", "in_short": "as §1"}, "[23]": {"molecular_target": "Gal(b1-4)GlcNAc(b1-2)[Gal(b1-4)GlcNAc(b1-6)]Man(a1-6)[Gal(b1-4)GlcNAc(b1-2)Man(a1-3)]Man(b1-4)GlcNAc(b1-4)[Fuc(a1-6)]GlcNAc", "in_short": "as §1"}, "[24]": {"molecular_target": "Gal(b1-4)GlcNAc(b1-3)Gal(b1-4)GlcNAc(b1-3)Gal(b1-4)GlcNAc(b1-3)Gal(b1-4)GlcNAc(b1-3)Gal(b1-4)GlcNAc(b1-2)Man(a1-3)[Gal(b1-4)GlcNAc(b1-3)Gal(b1-4)GlcNAc(b1-3)Gal(b1-4)GlcNAc(b1-3)Gal(b1-4)GlcNAc(b1-3)Gal(b1-4)GlcNAc(b1-2)Man(a1-6)]Man(b1-4)GlcNAc(b1-4)GlcNAc", "in_short": "as §1"}},
  "note": "About 410 targets per protein were measured; listed, in parts, are those with the strongest signals and a random draw of the rest.",
  "data": [
    {"binder": "B1", "values": [
      {"measurement": "glycan array binding signal (z-score)", "setting": "Fuc(a1-2)Gal(b1-3)GalNAc", "value": -0.451},
      {"measurement": "glycan array binding signal (z-score)", "setting": "[1]", "value": 0.211},
      {"measurement": "glycan array binding signal (z-score)", "setting": "[2]", "value": -0.395},
      {"measurement": "glycan array binding signal (z-score)", "setting": "[3]", "value": 2.66},
      {"measurement": "glycan array binding signal (z-score)", "setting": "[4]", "value": 3.25},
      {"measurement": "glycan array binding signal (z-score)", "setting": "[5]", "value": -0.484},
      {"measurement": "glycan array binding signal (z-score)", "setting": "[6]", "value": 2.58},
      {"measurement": "glycan array binding signal (z-score)", "setting": "[7]", "value": 2.82},
      {"measurement": "glycan array binding signal (z-score)", "setting": "Fuc(a1-2)Gal6S(b1-4)Glc", "value": 0.808},
      {"measurement": "glycan array binding signal (z-score)", "setting": "[8]", "value": -0.568},
      {"measurement": "glycan array binding signal (z-score)", "setting": "[9]", "value": -0.052},
      {"measurement": "glycan array binding signal (z-score)", "setting": "[10]", "value": 0.853},
      {"measurement": "glycan array binding signal (z-score)", "setting": "[11]", "value": 4.57},
      {"measurement": "glycan array binding signal (z-score)", "setting": "[12]", "value": -0.749},
      {"measurement": "glycan array binding signal (z-score)", "setting": "[13]", "value": -0.115},
      {"measurement": "glycan array binding signal (z-score)", "setting": "[14]", "value": 0.308},
      {"measurement": "glycan array binding signal (z-score)", "setting": "[15]", "value": -0.288},
      {"measurement": "glycan array binding signal (z-score)", "setting": "Fuc(a1-3)GlcNAc", "value": -0.323},
      {"measurement": "glycan array binding signal (z-score)", "setting": "Gal(a1-3)Gal(b1-3)GlcNAc", "value": 5.35},
      {"measurement": "glycan array binding signal (z-score)", "setting": "[16]", "value": -0.324},
      {"measurement": "glycan array binding signal (z-score)", "setting": "Gal(a1-3)Gal(b1-4)GlcNAc", "value": 0.53},
      {"measurement": "glycan array binding signal (z-score)", "setting": "Gal(b1-2)Gal", "value": 2.74},
      {"measurement": "glycan array binding signal (z-score)", "setting": "[17]", "value": -0.587},
      {"measurement": "glycan array binding signal (z-score)", "setting": "[18]", "value": -0.41},
      {"measurement": "glycan array binding signal (z-score)", "setting": "[19]", "value": -0.588},
      {"measurement": "glycan array binding signal (z-score)", "setting": "Gal(b1-3)GlcNAc6S", "value": 0.486},
      {"measurement": "glycan array binding signal (z-score)", "setting": "[20]", "value": 0.927},
      {"measurement": "glycan array binding signal (z-score)", "setting": "[21]", "value": 3.71},
      {"measurement": "glycan array binding signal (z-score)", "setting": "[22]", "value": -0.137},
      {"measurement": "glycan array binding signal (z-score)", "setting": "[23]", "value": 0.226},
      {"measurement": "glycan array binding signal (z-score)", "setting": "[24]", "value": 0.028}
    ]}
  ]
}
